Test results from PubChem BioAssay (Tox21).
Records with an inconclusive call do not appear. Entries that show only a call come without a potency. Active and inactive are the calls of the source. Calls come from the whole dose curve; as a rule, active = well fitted inhibition curve with a large enough effect in the repeat runs; inconclusive = weak or mixed curves, or effect the other way; inactive = no such curve, though single readings can be large or run the other way.

Each molecule was assayed against Nuclear receptor ROR-gamma (Homo sapiens) (UniProt P51449) (assay: qHTS assay to identify small molecule antagonists of the retinoid-related orphan receptor gamma (ROR-gamma) signaling pathway (AID 1159521; note: nearly all actives have a fitted effect of over 50% in size; for activity change, negative = inhibition: top concentration of the series differs between compounds)). Conditions: Tet-on RORgamma CHO cells, RORE-luciferase, 16 h; series mostly up to 92.4 µM.
From the text: U.S. Tox21 Program National Center for Advancing Translational Sciences [NCATS] NIH Chemical Genomics Center [NCGC] U.S. Environmental Protection Agency [EPA] National Institutes of Environmental Health Sciences [NIEHS] National Toxicology Program [NTP] U.S. Food and Drug Administration [FDA] Tox21 Assay Overview: Nuclear steroid hormone receptors are involved in many biological processes including inflammatory responses, cell proliferation, and apoptosis. Environmental factors or compounds disrupting these nuclear receptor pathways and gene expression may promote susceptibility to immunotoxicants and autoimmune diseases. One important group of these expression factors are the retinoid-related orphan receptors. To assess compounds that may interfere with the retinoid-related orphan receptor gamma (ROR-gamma) transcription factor, a cell-based luciferase assay was used. The CHO cell-based assay utilizes a TET-inducible ROR expression factor and ROR response element-LUC reporter gene. Reporter gene activity was induced using Doxycycline Hyclate and measured after 16 hr incubation. Tet-on ROR gamma CHO cells were used to screen against the Tox21 10K compound library for ROR gamma antagonists by quantification of decreased reporter gene activity in terms of decreased luminescence.
Tox21 Assay Protocol Summary: Tet-on ROR gamma CHO cells were dispensed at 1,000 cells in 4 uL of culture medium per well into white wall/solid bottom 1536-well plates using a Multidrop Combi (Thermo Scientific, Waltham, MA) dispenser. Following incubation at 37 C and 5% CO2 for 4 hr, 23 nL of compounds dissolved in DMSO, positive controls or DMSO only were transferred by a Pintool station (Kalypsys, San Diego, CA) and after 2 hr incubation at 37 C, one ul of 1 uM (final concentration) of Doxycycline Hyclate was added to all the wells by using a Flying Reagent Dispenser (FRD) (Aurora Discovery, San Diego, CA). After 16 hr incubation at 37 C and 5% CO2, 5 uL of ONE-Glo reagent (Promega Corporation, Madison, WI) was added to each assay plate using FRD. After 30 min incubation at room temperature, luminescence was quantified on a ViewLux plate reader (Perkin Elmer, Waltham, MA).
Potency is the fitted concentration of half-maximal effect.

SMILES | Potency | activity change, negative = inhibition
O=[N+]([O-])c1cncn1CCN1CCOCC1 | inactive | 
Cc1nc(C2CCCCC2)c(-c2ccc(S(N)(=O)=O)c(F)c2)o1 | inactive | 
COC(=O)Nc1ccc(Cl)c(Cl)c1 | inactive | 
CCOC(=O)c1cnc2c(cnn2CC)c1NN=C(C)C | inactive | 
CC(C)(CCC(=O)O)C(=O)O | inactive | 
CC(C)C[C@@H](N)C(=O)O |  | 6.26% [at 19 µM] (inactive)
O=C(O)CNC(=O)c1ccccc1 | inactive | 
CCOC(=O)C1=NOC(c2ccccc2)(c2ccccc2)C1 | inactive | 
NC(CCC(=O)O)C(=O)O (stereo not given) | inactive | 
O=S(=O)(O)c1cccc2ccccc12 | inactive | 
CCN[C@H]1C[C@H](C)S(=O)(=O)c2sc(S(N)(=O)=O)cc21 | inactive | 
CN1CCC(=C2c3ccccc3CCc3cccnc32)CC1 | inactive | 
CCCCN(CCC(=O)OCC)C(C)=O | inactive | 
C[N+]1(CC2COC(c3ccccc3)(c3ccccc3)O2)CCCCC1 (stereo not given) |  | 7.79% [at 19 µM] (inactive)
CCC(C(=O)NC(=O)NC(C)=O)c1ccccc1 (stereo not given) | inactive | 
[Ca+2] | inactive | 
CCC1C(=O)OCC1Cc1cncn1C (stereo not given) | inactive | 
O=Cc1cccc(Br)c1 | inactive | 
O=C(O)c1cc(C(=O)O)cc(C(=O)O)c1 | inactive | 
FB(F)F | inactive | 

SMILES | Potency | activity change, negative = inhibition
CCO[Si](OCC)(OCC)c1ccccc1 | inactive | 
Cc1ncc([C@@H](CCCCCCc2ccc3c(n2)NCCC3)CC(=O)O)cn1 | inactive | 
CN(C)C(=O)Oc1ccc[n+](C)c1 | inactive | 
CCOc1c(N2CCOCC2)cnn(C)c1=O | inactive | 
CCOC(=O)CCC(=O)OCC | inactive | 
C[N+]12CCC(CC1)C(OC(=O)C(O)(c1ccccc1)c1ccccc1)C2 (stereo not given) | inactive | 
CCN(Cc1ccccc1)c1ccccc1 | inactive | 
Clc1cc(Cl)c(Cl)nc1Cl | inactive | 
Cc1cc(C)c(N=Nc2c(O)c(S(=O)(=O)O)cc3cc(S(=O)(=O)O)ccc23)cc1C |  | -3.58% [at 8.39 µM] (inactive)
Nc1ccn([C@@H]2O[C@H](CO)[C@@H](O)[C@@H]2O)c(=O)n1 | 8.63 µM (active) | 
CC[N+](CC)(CC)CCOc1cccc(OCC[N+](CC)(CC)CC)c1OCC[N+](CC)(CC)CC | inactive | 
CC(=O)C1CCCCC1=O (stereo not given) | inactive | 
Clc1cc(Cl)cc(Cl)c1 | inactive | 
Cc1ccc(-c2ncc(Cl)cc2-c2ccc(S(C)(=O)=O)cc2)cn1 | inactive | 
CCCCCCCCCCCCCCC(=O)O | inactive | 
CC1=C(C/C=C(\C)CCC[C@H](C)CCC[C@H](C)CCCC(C)C)C(=O)c2ccccc2C1=O | inactive | 
O=S(=O)(O)c1cc(O)c(O)c(S(=O)(=O)O)c1 | inactive | 
CN1[C@@H]2CC[C@H]1CC(OC(=O)C(O)c1ccccc1)C2 (stereo not given in full) | inactive | 
CCN(C=O)CC | inactive | 
NC(=O)NC1N=C([O][Al])NC1=O (stereo not given) | inactive | 
